KLK7 zymogen act: proKLK7 zymogen activators, primary screen, biochemical, fluorescence intensity. 0.9% of 370,000 active. AID 652039, 2013. activation, % at 7 µM. Kallikrein-7 (Homo sapiens), P49862. purified proKLK7, EDANS-DABCYL substrate fluorescence; 100% is mature enzyme control, 0% vehicle;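 active = activation above the mean of all tested compounds plus 3 SD, computed per campaign excluding outliers beyond control limits, cut at about 13% in these data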
AHR act: AHR activators, primary screen, cell-based, luminescence, luciferase reporter, human; Aryl hydrocarbon receptor (Homo sapiens), P35869; AHR-responsive luciferase reporter cells; activation, % at 5 µM; 2.5% of 320,000 active; AID 2796, 2010; in the data active = activation above about 47%;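 note: 0% = vehicle wells and 100% = reference agonist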
ADAM10 inh: human ADAM10 inhibitors, primary screen, biochemical, QFRET, HTS; Disintegrin and metalloproteinase domain-containing protein 10 (Homo sapiens), O14672; recombinant ADAM10, EDANS/DABCYL FRET peptide cleavage, 3 h; inhibition, % at 7 µM; 0.62% of 370,000 active;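 active = inhibition above a per-campaign cutoff equal to the mean of compounds falling between control-based bounds plus 3 SD, cut at about 20% in these data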;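 note: 0% = DMSO wells while the 100% control is not disclosed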
ADAM17 inh: ADAM17 inhibitors, primary screen, biochemical, QFRET; inhibition, % at 6.95 µM; recombinant ADAM17, EDANS/DABCYL FRET peptide cleavage; Disintegrin and metalloproteinase domain-containing protein 17 (Homo sapiens), P78536; AID 720648, 2013; 0.83% of 370,000 active;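 active = inhibition above the mean of compounds lying between control limits plus 3 SD, set per campaign, cut at about 8.5% in these data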;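 note: 0% = DMSO-only wells as the low control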
rCAG RNA binder: binders of r(CAG) RNA repeats, primary screen, biochemical, fluorescence; AID 651821, 2012; inhibition, % at 3 µM; 1.3% of 370,000 active; r(CAG) RNA repeat, TO-PRO-1 dye displacement fluorescence;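 active = inhibition above the plate cutoff, the mean of all test compounds on that plate plus 3 SD, cut at about 35% in these data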;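 note: 0% = DMSO alone and 100% = 100 µM mitoxantrone as full dye displacement; higher means more dye released from RNA so lower well fluorescence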
NR3A LBD binder: binders of NR3A ligand-binding domain, primary screen, biophysical, differential scanning fluorimetry, uHTS; Glutamate receptor ionotropic, NMDA 3A (GRIN3A) ligand-binding domain; NR3A LBD differential scanning fluorimetry, Tm shift; 0% = protein alone, 100% = glycine-bound protein; Tm shift relative to glycine control, % at 25 µM; 2.5% of 340,000 active;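 active = melting temperature shift of at least 10% of the positive control shift, at one fixed dose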
rCAG binder conf: small molecules binding CAG repeat RNA – biochemical, fluorescence, confirmation. shares compounds with rCAG RNA binder. r(CAG) RNA repeat, TO-PRO-1 dye displacement fluorescence. inhibition, % at 3 µM. 70% of 4,300 active. AID 652065, 2013;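 active = inhibition above a per-plate cutoff, the mean inhibition of sample wells plus 3 SD, cut at about 35% in these data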;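 note: loss of TO-PRO-1 fluorescence as compound displaces dye from 1x1 AA loop RNA; 0% = DMSO only wells and 100% = 100 µM mitoxantrone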
dCAG dye counter: displacement of TO-PRO-1 from CAG DNA duplex, counter-screen for rCAG RNA repeat binder project, biochemical, fluorescence, TO-PRO-1 dye, d(CAG) DNA oligo | shares compounds with rCAG RNA binder | d(CAG) DNA oligo TO-PRO-1 dye displacement | inhibition, % at 3 µM | 94% of 4,300 active | AID 652068, 2013;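 active = inhibition above its plate's cutoff, the mean test-well inhibition plus 3 SD, cut at about 4.8% in these data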;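 note: 0% = DNA dye mix with DMSO and 100% = 100 µM mitoxantrone; hits displace the dye from DNA and so lower well fluorescence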
* hit, by the source's call; i = inactive; . = not tested or not shown. Rows were chosen to be rich in hits. Some 7% of all compounds tested hit in one or more screens of this group.

SMILES	KLK7 zymogen act	AHR act	ADAM10 inh	ADAM17 inh	rCAG RNA binder	NR3A LBD binder	rCAG binder conf	dCAG dye counter
COc1ccccc1Nc1nc(-c2ccccc2O)nc2ccccc12	-0.6	20.5	-0.1	-0.8	6.3	3.7	.	.
CCOC(=O)C1=C(O)/C(=C\c2ccc(CNS(=O)(=O)c3ccc(Br)cc3)o2)N=C1C	1.1	5.5	-8.1	-0.2	36.6*	-3.0	42.8*	15.6*
COc1cccc([C@@H]2CC=C(C(=O)O)[C@H](c3ccccc3F)N2S(=O)(=O)c2ccc(C)cc2)c1	-0.1	-1.8	11.7	1.5	40.8*	2.2	37.3*	9.0*
Cc1cc(NS(=O)(=O)c2ccc(NC(=O)/C=C/c3c(F)cccc3Cl)cc2)no1	-0.3	-6.3	-0.4	-3.7	62.9*	-3.8	50.5*	18.8*
COc1ccc(-c2csc(C(C#N)=C(O)CSc3nccn3C)n2)cc1OC	1.1	.	-9.9	-4.0	54.4*	-3.9	23.3	7.2*
Cc1ccc([C@@H]2CC=C(C(=O)O)[C@H](c3ccccc3)N2S(=O)(=O)c2ccc(C)cc2)cc1	-0.3	-3.1	1.5	-4.8	55.6*	-2.8	58.8*	21.9*
Clc1ccc([C@H]2OC[C@@]3(CNCCc4c[nH]c5ccccc45)CS[C@H](c4ccc(Cl)cc4)N23)cc1	-0.2	.	3.4	1.3	2.5	.	.	.
O=C(O)Cc1cn(-c2ccccc2)nc1-c1ccccc1	-0.3	3.1	-6.1	-6.5	-0.5	-1.6	.	.
COC(=O)[C@]12C[C@H](CC(=O)NCCCN3CCCC3=O)C(=O)N(Cc3ccco3)C1=C[C@H](C(C)C)O[C@@H]2C1CC1	0.0	.	-13.2	-5.6	-1.4	.	.	.
CCC(C)(C)C(=O)N1CCC(C(=O)NC2CCCc3ccccc32)CC1 (stereo not given)	0.0	.	-1.1	0.1	-2.5	.	.	.
N#Cc1c(-c2ccccc2)nc(SCC(=O)Nc2ccc(OC(F)(F)Cl)cc2)[nH]c1=O	0.5	-1.4	13.0	5.8	90.3*	8.1	84.6*	57.9*
Cc1ccc(-c2csc(NC(=O)c3ccccc3F)c2C(=O)O)cc1	-0.3	-2.7	5.7	-4.6	41.7*	0.5	28.7	4.6*
O=C(CSc1nc2ccccc2nc1N1CCCCC1)N1CCN(S(=O)(=O)c2cc(Cl)ccc2Cl)CC1	-18.4	.	-3.8	-0.9	8.0	.	.	.
CCOc1ccc2nc(NC(=O)C3CCCO3)sc2c1 (stereo not given)	-0.1	12.4	4.5	-2.4	0.7	0.1	.	.
CC1=C(C(=O)OCc2ccccc2)C(c2ccccc2OS(=O)(=O)c2ccc(C)cc2)NC(=O)N1CCCC(=O)O (stereo not given)	0.0	0.0	3.5	1.1	34.9*	-2.7	62.2*	20.8*
CC(=O)NS(=O)(=O)c1ccc(N=c2ssc3c2-c2cc(C)ccc2NC3(C)C)cc1	0.5	0.6	9.6	-1.0	48.3*	-18.4	45.2*	16.1*
O=C(NNC(=S)NC1CCCCC1)c1sc2ccccc2c1Cl	-0.7	1.6	-18.4	0.9	83.3*	3.7	81.6*	53.9*
O=C(OCC#CCSc1nnc(-c2c[nH]c3ccccc23)o1)c1ccc(F)cc1	.	.	18.2	7.1	.	.	.	.
